Bioassay records from PubChem.
In the library only some 9.2% were active in any assay of this set; here they are far more common.
ELG1 DNA repair – ELG1-dependent DNA repair inhibition; HEK293T ELG1-luciferase reporter, luminescence, 16 h; DNA damage induced by 5-fluorouridine; Potency, µM (series often up to 46.1 µM), inactives show top-dose activity change, negative = inhibition, most hits filed as inhibitors; 2.3% of 330,000 active; AID 504467; further: on the % scale 0 is the no-effect control and ±100 the full control effect; nearly all actives have a fitted effect of over 55% in size
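Step one: seed 2,000 cells per well. Step two: pin-transfer compound or DMSO alongside 5-fluorouridine. Step three: incubate 16 hr, 37 °C, 5% CO2. Step four: add ONE-Glo, wait 30 min, read luminescence.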
ELG1 genotoxic – genotoxicity induction in ELG1-luciferase HEK293T cells | HEK293T ELG1-luciferase reporter, luminescence, 16 h | Potency, µM (top dose mostly 46 µM), for inactives: at the highest dose activity change, positive = activation, hits mostly activators | 1.3% of 330,000 active; further: % of control where 0% means no effect; nearly all actives have a fitted effect of over 60% in size
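HEK293T cells expressing luciferase-tagged ELG1 were treated with compound or DMSO for 16 hr at 37°C. Luciferase activity was then read after 30 min with ONE-Glo at room temperature; rising signal flags genetic stress.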
Rab9 promoter act – Rab9 promoter activation | Potency, µM (highest dose often 9.22 µM), inactives show top-dose activation, negative = inhibition, usual class: activators | 2.8% of 320,000 active | Huh7 Rab9 promoter-luciferase reporter, luminescence, 24 h | AID 485297; further: % of control where 0% means no effect; nearly all actives have a fitted effect of over 60% in size
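Huh7 cells stably carrying Rab9 promoter–luciferase reporter, plated 1500 cells/well, compound added after 2 h and incubated 24 h at 37 °C; luciferase luminescence then read after 10 min with detection reagent.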
SMN2 splice up – increases expression of the SMN2 splice variant; HEK293 SMN2-luciferase splicing reporter, luminescence, 30-36 h; Potency, µM (top dose mostly 46.1 µM), for inactives: at the top dose activity change, positive = activation, actives largely listed as activators; 2.8% of 210,000 active; AID 1458; further: % of control where 0% means no effect; nearly all actives have a fitted effect of over 55% in size
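qHTS luciferase splicing reporter: luminescence rises when SMN2 exon 7 is included in transfected HEK293 cells. Compound exposure lasted 30-36 h at 37C, with 4.5 mM final sodium butyrate as control, followed by a ONE-Glo read.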
FLuc counter – firefly luciferase modulation, counter-screen for miR-21 project; P08659; purified FLuc, Km substrates, luminescence inhibition; Potency, µM (doses to about 57.5 µM), for the others: top-dose activity change, negative = inhibition, most hits filed as inhibitors; 6.9% of 360,000 active; AID 588342;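 further: plate controls were vehicle for no effect and reference inhibitor for full effect; nearly all actives have a fitted effect of over 55% in size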
Target sequence (P08659 whole entry, looked up): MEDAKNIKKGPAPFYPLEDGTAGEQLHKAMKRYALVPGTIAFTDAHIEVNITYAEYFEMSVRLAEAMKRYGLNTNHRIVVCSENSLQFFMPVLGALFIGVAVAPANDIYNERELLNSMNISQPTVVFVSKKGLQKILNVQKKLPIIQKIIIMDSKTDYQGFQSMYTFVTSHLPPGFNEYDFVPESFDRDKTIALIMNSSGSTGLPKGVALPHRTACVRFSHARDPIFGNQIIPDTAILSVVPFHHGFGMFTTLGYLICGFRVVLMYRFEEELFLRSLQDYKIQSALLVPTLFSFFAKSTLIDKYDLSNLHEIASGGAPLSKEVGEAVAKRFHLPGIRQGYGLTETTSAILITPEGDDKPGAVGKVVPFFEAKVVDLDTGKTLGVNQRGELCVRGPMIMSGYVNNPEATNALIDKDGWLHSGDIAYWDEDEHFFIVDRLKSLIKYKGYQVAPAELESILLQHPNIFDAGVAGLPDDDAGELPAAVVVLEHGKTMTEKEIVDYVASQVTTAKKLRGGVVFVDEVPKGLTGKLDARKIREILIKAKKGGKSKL
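Biochemical qHTS of compounds, final roughly 60 µM downward over six points, against 10 nM purified firefly luciferase using Km concentrations of substrates (10 uM D-luciferin, 10 uM ATP) in Tris acetate pH 7.5 buffer; luminescence output.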
NPC1 promoter act – NPC1 promoter activation. Huh7 NPC1 promoter luciferase reporter, 24 h. 2.4% of 320,000 active. Potency, µM (doses to about 9.22 µM), for inactives: at the top dose activation, actives largely listed as activators; further: % of control where 0% means no effect; nearly all actives have a fitted effect of over 60% in size
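Quantitative HTS used a cell-based reporter: Huh7 cells stably bearing the NPC1 promoter upstream of luciferase were treated with compounds for 24 h, and promoter activation was read as luminescence.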
The depositor's hits bear a star; ? = inconclusive; / = no result given. The call rests on the fitted dose curve; in most records, active means well fitted curve in the direction sought with a large enough effect; inconclusive means small, poorly fitted or top-dose-only effect, or another doubt; inactive means no such curve, though single readings can be large; an effect the other way counts as inactive or inconclusive. Potency means the concentration at half of the fitted maximal effect.

SMILES	ELG1 DNA repair	ELG1 genotoxic	Rab9 promoter act	SMN2 splice up	FLuc counter	NPC1 promoter act
COc1nc(-c2ccccc2)ccc1-c1noc(-c2ccccc2)n1	?	18µM*	2.8µM*	?	24µM*	4µM*
O=C(Nc1ccnn1C1CCN(Cc2ccc(CO)o2)CC1)c1ccccc1	25%	-2%	4%	/	-1%	6%
Cc1ccc(-n2c(C)cc(/C=C3\NC(=O)NC3=O)c2C)c(C)c1	8%	8%	2%	-9%	8.5µM*	1%
CCc1ccc(NC(=O)CCc2nnc3n(C)c(=O)c4sccc4n23)cc1	/	/	/	-3%	1%	/
Nc1c(C(=O)c2ccccc2)sc(Nc2ccc(Cl)c(Cl)c2)c1C(=O)Nc1ccccc1	/	/	/	/	-16%	/
COC(=O)c1c(-c2cccs2)csc1NC(=O)c1ccc(C)cc1	/	/	/	/	5.4µM*	/
O=C(Nc1cccc(-c2nc3ccccc3o2)c1)c1ccc(-c2ccc(Br)cc2)o1	/	/	/	-3%	?	/
CCC(C)c1ccccc1N1CC(C(=O)N2CCN(C(=O)c3ccco3)CC2)CC1=O (configuration not stated)	2%	-4%	12%	/	0%	-6%
Cc1ccc(-c2nnc(Nc3ccc(C(=O)N(C)C)cc3)c3ccccc23)cc1S(=O)(=O)NCC1CCCO1 (configuration not stated)	21µM*	-5%	15%	5%	11µM*	2%
Cc1cc(CN(C)C(=O)CC2C(=O)NCCN2Cc2c(F)cccc2Cl)on1 (configuration not stated)	22%	1%	-1%	/	-3%	0%
CCCn1c(C)cc(C(=O)COC(=O)c2ccc(Cl)c(S(=O)(=O)N3CCCC3)c2)c1C	?	1%	-2%	-20%	2.4µM*	-2%
CC(C)(C)c1ccc(-c2nc(NCc3cccnc3)c3ccccc3n2)cc1	?	?	21%	25µM*	3.4µM*	?
O=C1CCCN1CCCNC(=S)Nc1ccc(Nc2ccccc2)cc1	15µM*	-12%	-4%	-20%	-4%	1%
N#Cc1cnc(Oc2ccc(Cl)cc2)nc1N	?	8%	6%	/	1%	6%
CCn1ccc(C(=O)Nc2ccccc2Cl)n1	?	8.2µM*	1.6µM*	/	11µM*	2µM*
COc1ccccc1N1CCN(CC(=O)Nc2ccccc2C(=O)NCCc2ccccc2)CC1	?	-3%	10%	/	-9%	17%
Cc1c(N/C=C/C(=O)c2ccc(Cl)cc2)c(=O)n(-c2ccccc2)n1C	19%	9%	13%	?	?	-2%
Cc1cc(/C=C2\SC(=O)N(C)C2=O)c(C)n1-c1ccc(S(N)(=O)=O)cc1	-10%	0%	16%	/	-18%	10%
CCOc1cccc(/C=N/N=C/c2cccc(OCC)c2O)c1O	24%	3%	12%	/	-11%	14%
O=C(Cn1cc(S(=O)(=O)c2ccc(Cl)cc2)c(=O)c2ccccc21)Nc1ccc2c(c1)OCO2	/	/	/	-4%	-7%	/
OCc1ccccc1OCCOc1ccc(Cl)c2cccnc12	?	?	25%	29%	19µM*	27%
Cc1cc(C(=O)COC(=O)C2=NN(c3ccccc3)C(=O)CC2)c(C)n1CC(F)(F)F	2%	3%	1%	-1%	-16%	-2%
Cc1nc(NC(=O)CSc2nnnn2C)sc1C	?	?	?	11µM*	?	?
Cc1nccn1CC(O)Cn1c2ccccc2c2ccccc21 (configuration not stated)	?	1%	1%	6%	-7%	-6%
CCCNC(=O)c1cccc(COc2ccccc2OC)c1	?	?	3.5µM*	14µM*	5.4µM*	1.4µM*
SMILES	ELG1 DNA repair	ELG1 genotoxic	Rab9 promoter act	SMN2 splice up	FLuc counter	NPC1 promoter act
Cc1ccc(C(=O)Nc2ccc(C(=O)O)cc2NC(=O)c2ccc(C)cc2)cc1	?	?	22%	/	21µM*	?
CCOc1ccc(CC(=O)Nc2sc(Cc3ccccc3)cc2C(N)=O)cc1OCC	-6%	-4%	-1%	-18%	-2%	1%
CC(=O)Nc1ccc(/C=N/Nc2nncc3ccccc23)cc1	?	15%	1.1µM*	/	12µM*	2.8µM*
O=C(COC(=O)CCCNC(=O)c1ccc(Cl)cc1)Nc1cc(Cl)c(Cl)cc1Cl	15%	7%	-1%	5%	?	0%
Nc1c(Cl)ncnc1N/N=C/c1ccc2ccccc2n1	?	?	?	-41%	4.8µM*	?
O=[N+]([O-])c1ccccc1CNC1CCCc2ccccc21 (configuration not stated)	8%	-14%	3%	3%	2%	-6%
CC1CCCCC12NC(=O)N(CC(=O)Nc1ccc3[nH]c(=O)[nH]c3c1)C2=O (configuration not stated)	?	-2%	-4%	/	3%	-3%
Cn1cc(C(=O)NCc2ccccc2Cl)c(=O)c2cc(S(=O)(=O)N3CCCCCC3)ccc21	/	/	/	8%	2%	/
Cc1cc2nn(-c3ccc(Cl)cc3)nc2cc1N	?	?	22%	/	0.34µM*	?
CC1CCc2sc(C(=O)NNS(=O)(=O)c3ccc(F)c(F)c3F)cc2C1 (configuration not stated)	?	6%	0%	/	11µM*	0%
CCOc1ccc2oc(C(=O)Nc3ccc(N4CCOCC4)cc3)c(C)c2c1	/	/	/	-30%	13µM*	/
OCc1nc2ccccc2n1CCCOc1ccccc1	?	?	?	11µM*	11µM*	?
COc1ccc(C(=O)Nc2cccc(-c3cn4ccsc4n3)c2)c(OC)c1	/	/	/	/	2.7µM*	/
CC(=O)N(C)c1ccc(OCC(O)Cn2c(C)nc3ccccc32)cc1 (configuration not stated)	9.2µM*	-7%	-16%	-57%	2%	-15%
Cc1ccc(S(=O)(=O)Nc2cccc(CP(=O)(c3ccccc3)c3ccccc3)c2)cc1	22%	-5%	0%	/	2%	-3%
COc1ccc(NC(=O)CCCc2nnc3n(C(C)C)c(=O)c4sccc4n23)cc1Cl	/	/	/	/	3%	/
